The nature of test [1]: qHTS assay for small molecule antagonists of peroxisome proliferator-activated receptor delta signaling (AID 588535).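 Further: cells co-treated with a PPAR-delta agonist as stimulator during compound exposure.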 The settings on record: HEK293T PPARd-UAS-bla, beta-lactamase FRET ratio, 18 h; 460 nm channel. In a few lines:
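Titrations were run on PPAR-delta-UAS-bla HEK293T cells in charcoal/dextran-stripped serum, incubated 18 h at 37 C. CCF4 fluorescence (460/530 nm) after 2 h RT; Hill equation yields IC50 and maximal response.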
On the technique in general: qHTS replaces the single test concentration by a dilution series.

Test [2] concerns the target Peroxisome proliferator-activated receptor gamma (Homo sapiens) (UniProt P37231). As to the kind of experiment: qHTS assay for small molecule agonists of peroxisome proliferator-activated receptor gamma signaling (AID 588536; active means well fitted curve in the direction sought with a large enough effect in the signal ratio, with a control signal flat, not every such curve was filed as active; the % refers to the signal ratio;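 further: 0% = DMSO basal wells and 100% = rosiglitazone at 2 µM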). Put shortly:
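Cells were plated and held 6–6.5 h at 37 C, then compounds were added as a titration series. After a further 16 h, CCF4 dye was loaded for 2 h at room temperature and emission at 460/530 nm recorded.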

For test [3] the target is unchanged. Put plainly: qHTS assay for small molecule antagonists of peroxisome proliferator-activated receptor gamma signaling (AID 588537; active means well fitted inhibition curve with a large enough effect in the signal ratio, with a control signal flat, not every such curve was filed as active; the % refers to the signal ratio;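 further: reporter cells co-stimulated with 50 nM rosiglitazone agonist during compound treatment; % of control where 0% means no effect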). Put shortly: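 Antagonist-mode β-lactamase reporter screen run as a titration series. HEK293 PPARγ-UAS-bla cells are stimulated with rosiglitazone (50 nM final) for 16 h, then CCF4 is read at 460/530 nm. Data are scaled between DMSO and rosiglitazone and fitted to the Hill equation.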

The target in test [4] is Vitamin D3 receptor (Homo sapiens) (UniProt P11473). Put plainly: qHTS assay for small molecule agonists of vitamin D receptor signaling (AID 588543; calls by dose curve;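 further: 0% = DMSO basal and 100% = reference agonist control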). Put shortly:
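qHTS in agonist mode: compound titrations stimulate a VDR-driven β-lactamase reporter in HEK293T cells over 16 h at 37 °C. Response normalized to 50 nM 1α,25-dihydroxyvitamin D3 = 100%, DMSO = 0%; Hill fitting gives EC50 and maximal response.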

Test [5] is described as follows: qHTS assay for small molecule activators of the p53 signaling pathway (AID 651743; active means well fitted activation curve with a large enough effect in the signal ratio, not every such curve was filed as active; the % refers to the signal ratio; further: series mostly up to about 92 µM; % of control where 0% means no effect). The settings on record: HCT-116 p53RE-bla, beta-lactamase FRET ratio, 16 h; activation: stronger effect = higher value. Put shortly:
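After 16 hours compound treatment at 37 C, HCT-116 cells stably expressing p53RE-driven beta-lactamase were loaded with LiveBLAzer B/G FRET substrate for 2 hours at room temperature. Fluorescence intensity served as the p53 activation read-out.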

Test [6] in a line: qHTS assay for small molecule activators of the nuclear factor-kappa B (NF-kB) signaling pathway (AID 651749; active means well fitted activation curve with a large enough effect in the signal ratio; the % refers to the signal ratio; further: series mostly up to about 77 µM; % of control where 0% means no effect). The settings on record: NF-kB-bla ME-180 cells, beta-lactamase FRET ratio, 16 h; activation: stronger effect = higher value. Put shortly: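 Activation measured after 16 hr compound treatment at 37C, 5% CO2, of 2,000 ME-180 cells/well stably expressing an NF-kB response element–driven beta-lactamase reporter, via FRET-disruption fluorescence.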

Test [7] in a line: qHTS assay for environmental chemicals that activate the Aryl hydrocarbon Receptor (AhR) signaling pathway (AID 651777). Further: nearly all actives have a fitted effect of over 15% in size. Further: potency means the concentration at half of the fitted maximal effect. On activation: % of control where 0% means no effect. Particulars: 1A2-DRE human hepatoma cells, luciferase, 24 h; activation: stronger effect = higher value. Put shortly:
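Induction of CYP1A2 transcription through AhR is detected by luciferase in 1A2-DRE hepatoma cells. Compounds or DMSO act for 24 hr at 37 C before a 30 min One-Glo step at room temperature.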

In test [8] the target is Peroxisome proliferator-activated receptor alpha (Homo sapiens) (UniProt Q07869). Put plainly: qHTS assay for small molecule agonists of the peroxisome proliferator-activated receptor alpha (PPARalpha) signaling pathway (AID 651778). Further: % of control where 0% means no effect. Particulars: PathHunter PPARalpha complementation, chemiluminescence, 6 h; max response: stronger effect = higher value. In a few lines:
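Chemiluminescence from complemented enzyme reported PPARalpha activation in cells after 6 hr of compound treatment at 37 C. The detection reagent was incubated for 60 min at room temperature, and compounds were scored as agonists.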

The nature of test [9]: qHTS assay for small molecule agonists of the antioxidant response element (ARE) signaling pathway measured by Nrf2-dependant transcriptional activity - cell viability counter screen (AID 720653; active means well fitted curve in the direction sought with a large enough effect in the repeat runs; an effect the other way counts as inactive or inconclusive; further: on the % scale 0 is the no-effect control and ±100 the full control effect). The settings on record: ARE-bla HepG2 viability, CellTiter-Glo ATP luminescence, 16 h; max response: stronger effect = lower value. In a few lines:
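Cytotoxicity counter screen: intracellular ATP quantified by CellTiter-Glo luminescence in the same ARE-bla HepG2 plates, after 16 h compound exposure and a 2 h beta-lactamase substrate step.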

Test [10] in a line: qHTS assay for cell viability of the p53RE-bla HCT-116 cell line (AID 743292). Further: nearly all actives have a fitted effect of over 55% in size. Further: potency means the concentration at half of the fitted maximal effect. Put shortly: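 In this qHTS counter-screen, metabolically competent p53RE-bla HCT-116 cells were counted via their ATP content. Compounds were applied for 16 h at 37 C and luciferase-coupled luminescence was measured.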
The target of test [11] is Glucocorticoid receptor (Homo sapiens) (UniProt P04150). Put plainly: qHTS assay for small molecule antagonists of glucocorticoid receptor signaling (AID 588533; active means well fitted inhibition curve with a large enough effect in the signal ratio, with a control signal flat, not every such curve was filed as active; the % refers to the signal ratio;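 further: cells stimulated with 2 nM dexamethasone as agonist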; further: potency means the concentration at half of the fitted maximal effect). In a few lines: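 Antagonist-mode qHTS: compound titrations added to GRE-bla HeLa cells, then dexamethasone 2 nM final; 18 h, 37 C. CCF4 FRET fluorescence normalized to dexamethasone and DMSO; IC50 from Hill fit.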

A short description of test [12]: qHTS assay for small molecule agonists of retinoid X receptor alpha signaling (AID 588544). The settings on record: HEK293T RXRa-UAS-bla, beta-lactamase reporter, 18 h; 530 nm emission.
The target of test [13] is Thyroid hormone receptor beta (Homo sapiens) (UniProt P10828). As to the kind of experiment: qHTS assay for small molecule agonists of thyroid hormone receptor beta signaling (AID 588545; calls by dose curve). Put shortly:
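Agonist-mode beta-lactamase reporter assay, HEK 293 cells, 2% charcoal/dextran FBS; cells plated 4 hrs, compound 18 hrs at 37 C, CCF4 2 hrs RT. Normalized to 10 nM T3 (100%) and DMSO (0%); Hill fit gives EC50, efficacy.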

Test [14] in a line: qHTS assay for small molecule antagonists of retinoid X receptor alpha signaling (AID 588546; active means well fitted inhibition curve with a large enough effect in the signal ratio, with a control signal flat, not every such curve was filed as active; the % refers to the signal ratio;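 further: cells stimulated with 9-cis-retinoic acid as agonist; on the % scale 0 is the no-effect control and ±100 the full control effect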). Particulars: HEK293T RXRa-UAS-bla, beta-lactamase ratio, antagonist mode; measured here: W530 green channel, cytotoxicity proxy. In a few lines: (§1)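 Beta-lactamase reporter inhibition, read as CCF4 fluorescence ratio (ex 405, em 460/530 nm) after 2 h at RT. HEK293T UAS-bla cells, 2500/well, were stimulated with 9-cis-RA at 500 or 100 nM final alongside test compound for 18 h at 37 C.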

Test [15] concerns the target Retinoic acid receptor RXR-alpha (Homo sapiens) (UniProt P19793). The test is described as above. The settings on record: HEK293T RXRa-UAS-bla, beta-lactamase ratio, antagonist mode. In a few lines: as §1
Test [16] is described as follows: qHTS assay for cell viability of HEK293 cells (AID 743288). Further: nearly all actives have a fitted effect of over 50% in size. Further: potency means the concentration at half of the fitted maximal effect. On max response: on the % scale 0 is the no-effect control and ±100 the full control effect. Particulars: ATP luminescence (CellTiter-Glo), 18 h; max response: stronger effect = lower value. Put shortly: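 Quantitative high-throughput screen: compounds were pinned onto parental HEK293 cells (2,000 per well) after a minimum 5 h settling at 37 C, incubated 18 h at 37 C, and intracellular ATP measured by luciferase luminescence.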

The target of test [17] is Nuclear receptor subfamily 1 group I member 2 (Rattus norvegicus) (UniProt Q9R1A7). As to the kind of experiment: qHTS assay for small molecule activators of the rat pregnane X receptor (rPXR) signaling pathway (AID 651751; call rule not given here; further: 0% is about no effect). Particulars: rPXR reporter cells, luciferase (One-Glo), 24 h.
The nature of test [18]: qHTS assay for small molecule activators of the human pregnane X receptor (PXR) signaling pathway (AID 720659; call rule not given here; further: 0% is about no effect).
For test [19], the target named is Glucocorticoid receptor (Homo sapiens) (UniProt P04150). As to the kind of experiment: qHTS assay for small molecule agonists of glucocorticoid receptor signaling (AID 588532; active means well fitted curve in the direction sought with a large enough effect in the signal ratio, with a control signal flat; the % refers to the signal ratio;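 further: 100% = dexamethasone at 0.1 µM and 0% = DMSO only wells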). The settings on record: HeLa MMTV-bla, beta-lactamase ratio, agonist, 18 h; stronger effect = higher value; percent of dexamethasone control, DMSO zero. Put shortly: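 Quantitative HTS using CellSensor MMTV-bla HeLa cells in charcoal/dextran-treated serum; compounds tested up to 92 uM. After 18 h at 37 C, CCF4 dye reported reporter induction.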

The nature of test [20]: qHTS assay for small molecule agonists of the antioxidant response element (ARE) signaling pathway measured by Nrf2-dependant transcriptional activity (AID 720636; active means well fitted curve in the direction sought with a large enough effect in the repeat runs; an effect the other way counts as inactive or inconclusive;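 further: HepG2 cells with an ARE-driven luciferase reporter; % of control where 0% means no effect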). In a few lines: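 We exposed ARE-luc HepG2 cells, seeded in assay medium with 1% dialyzed FBS and allowed 6 hr to adhere, to test compounds overnight (16 hr, 37 C) before measuring luciferase with ONE-Glo.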

Inconclusive results are not listed. Calls of active or inactive are those of the source. Unless noted, the call rests on the fitted dose curve; in most records, active means well fitted curve in the direction sought with a large enough effect; inconclusive means small, poorly fitted or top-dose-only effect, or another doubt; inactive means no such curve, though single readings can be large; an effect the other way counts as inactive or inconclusive.

Sequence of Peroxisome proliferator-activated receptor alpha (Homo sapiens) (Q07869 whole entry, looked up): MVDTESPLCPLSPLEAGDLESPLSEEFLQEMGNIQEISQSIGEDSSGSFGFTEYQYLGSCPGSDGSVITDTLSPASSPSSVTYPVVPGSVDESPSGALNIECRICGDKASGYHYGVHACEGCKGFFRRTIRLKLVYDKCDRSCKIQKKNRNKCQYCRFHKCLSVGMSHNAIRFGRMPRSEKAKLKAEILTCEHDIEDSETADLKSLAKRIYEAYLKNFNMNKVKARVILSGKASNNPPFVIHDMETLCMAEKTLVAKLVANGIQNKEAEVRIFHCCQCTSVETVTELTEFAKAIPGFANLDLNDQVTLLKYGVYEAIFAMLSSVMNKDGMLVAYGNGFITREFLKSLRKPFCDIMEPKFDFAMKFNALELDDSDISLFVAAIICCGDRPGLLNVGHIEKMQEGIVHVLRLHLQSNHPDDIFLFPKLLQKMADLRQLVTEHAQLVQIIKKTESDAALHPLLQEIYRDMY
Sequence of Peroxisome proliferator-activated receptor gamma (Homo sapiens) (P37231 whole entry, looked up): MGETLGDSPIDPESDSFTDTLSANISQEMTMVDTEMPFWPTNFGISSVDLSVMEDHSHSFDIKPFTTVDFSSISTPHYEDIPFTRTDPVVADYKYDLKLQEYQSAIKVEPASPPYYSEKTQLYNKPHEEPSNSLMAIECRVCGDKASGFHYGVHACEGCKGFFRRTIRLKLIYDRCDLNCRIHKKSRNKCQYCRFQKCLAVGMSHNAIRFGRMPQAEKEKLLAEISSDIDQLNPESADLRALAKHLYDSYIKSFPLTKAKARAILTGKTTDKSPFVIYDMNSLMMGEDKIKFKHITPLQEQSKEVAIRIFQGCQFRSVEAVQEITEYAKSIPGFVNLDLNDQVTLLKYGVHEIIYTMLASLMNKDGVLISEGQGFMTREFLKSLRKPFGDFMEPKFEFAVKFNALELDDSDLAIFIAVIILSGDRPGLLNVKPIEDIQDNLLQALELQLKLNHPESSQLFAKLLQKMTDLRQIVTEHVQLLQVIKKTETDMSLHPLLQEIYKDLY
Sequence of Thyroid hormone receptor beta (Homo sapiens) (P10828 whole entry, looked up): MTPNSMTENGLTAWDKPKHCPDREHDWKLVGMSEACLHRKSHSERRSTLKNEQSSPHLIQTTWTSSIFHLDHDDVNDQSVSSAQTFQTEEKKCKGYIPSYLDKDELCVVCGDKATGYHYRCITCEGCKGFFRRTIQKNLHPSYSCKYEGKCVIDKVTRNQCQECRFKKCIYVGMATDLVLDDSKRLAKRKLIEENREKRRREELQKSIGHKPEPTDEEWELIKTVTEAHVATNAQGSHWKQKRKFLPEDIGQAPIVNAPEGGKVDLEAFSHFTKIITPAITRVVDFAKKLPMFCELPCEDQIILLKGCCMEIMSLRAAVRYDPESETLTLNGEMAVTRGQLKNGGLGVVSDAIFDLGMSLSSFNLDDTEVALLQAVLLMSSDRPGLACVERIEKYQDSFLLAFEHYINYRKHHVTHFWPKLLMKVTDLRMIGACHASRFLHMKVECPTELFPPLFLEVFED
Sequence of Retinoic acid receptor RXR-alpha (Homo sapiens) (P19793 whole entry, looked up): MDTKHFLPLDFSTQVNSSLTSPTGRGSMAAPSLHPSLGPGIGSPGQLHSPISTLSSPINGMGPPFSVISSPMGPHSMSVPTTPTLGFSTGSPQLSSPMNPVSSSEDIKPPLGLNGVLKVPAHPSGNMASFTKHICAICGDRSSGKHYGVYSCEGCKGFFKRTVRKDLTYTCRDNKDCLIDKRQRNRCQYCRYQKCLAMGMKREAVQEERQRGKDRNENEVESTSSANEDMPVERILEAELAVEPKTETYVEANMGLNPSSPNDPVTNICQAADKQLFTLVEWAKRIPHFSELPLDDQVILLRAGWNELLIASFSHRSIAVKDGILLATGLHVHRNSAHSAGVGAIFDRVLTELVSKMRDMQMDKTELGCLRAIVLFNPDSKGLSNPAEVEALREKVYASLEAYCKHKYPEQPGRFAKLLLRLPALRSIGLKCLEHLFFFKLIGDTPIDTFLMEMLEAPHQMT
Sequence of Glucocorticoid receptor (Homo sapiens) (P04150 whole entry, looked up): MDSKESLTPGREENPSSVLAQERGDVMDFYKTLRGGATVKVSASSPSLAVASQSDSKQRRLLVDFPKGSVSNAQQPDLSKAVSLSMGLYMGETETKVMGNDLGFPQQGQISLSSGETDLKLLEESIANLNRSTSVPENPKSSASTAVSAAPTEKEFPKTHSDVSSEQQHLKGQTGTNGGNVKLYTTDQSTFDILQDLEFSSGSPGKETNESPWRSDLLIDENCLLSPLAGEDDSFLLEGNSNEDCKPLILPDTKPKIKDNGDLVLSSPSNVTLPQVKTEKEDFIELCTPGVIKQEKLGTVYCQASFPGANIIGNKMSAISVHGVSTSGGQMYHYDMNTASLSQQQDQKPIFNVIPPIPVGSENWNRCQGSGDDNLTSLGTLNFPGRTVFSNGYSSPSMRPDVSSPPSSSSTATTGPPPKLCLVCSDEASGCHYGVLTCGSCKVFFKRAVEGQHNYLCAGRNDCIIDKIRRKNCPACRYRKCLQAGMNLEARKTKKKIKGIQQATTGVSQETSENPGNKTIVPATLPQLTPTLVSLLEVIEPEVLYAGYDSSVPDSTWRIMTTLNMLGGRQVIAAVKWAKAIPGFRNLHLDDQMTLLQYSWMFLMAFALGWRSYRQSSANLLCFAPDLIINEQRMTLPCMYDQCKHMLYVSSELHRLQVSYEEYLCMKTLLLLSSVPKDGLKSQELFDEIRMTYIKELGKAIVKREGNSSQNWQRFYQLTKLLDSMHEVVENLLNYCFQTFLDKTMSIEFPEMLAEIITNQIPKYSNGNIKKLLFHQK
Sequence of Nuclear receptor subfamily 1 group I member 2 (Rattus norvegicus) (Q9R1A7 whole entry, looked up): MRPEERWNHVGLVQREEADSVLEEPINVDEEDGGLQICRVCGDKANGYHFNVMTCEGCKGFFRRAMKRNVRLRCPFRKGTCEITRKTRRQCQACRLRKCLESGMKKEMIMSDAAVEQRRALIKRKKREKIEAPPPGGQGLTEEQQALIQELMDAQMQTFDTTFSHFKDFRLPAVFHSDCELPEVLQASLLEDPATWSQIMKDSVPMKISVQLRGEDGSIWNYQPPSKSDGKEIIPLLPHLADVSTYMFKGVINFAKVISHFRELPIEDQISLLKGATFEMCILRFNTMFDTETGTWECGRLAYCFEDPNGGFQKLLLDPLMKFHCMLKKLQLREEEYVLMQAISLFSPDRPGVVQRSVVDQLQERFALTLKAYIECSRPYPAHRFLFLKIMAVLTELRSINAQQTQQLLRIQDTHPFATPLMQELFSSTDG
Sequence of Vitamin D3 receptor (Homo sapiens) (P11473 whole entry, looked up): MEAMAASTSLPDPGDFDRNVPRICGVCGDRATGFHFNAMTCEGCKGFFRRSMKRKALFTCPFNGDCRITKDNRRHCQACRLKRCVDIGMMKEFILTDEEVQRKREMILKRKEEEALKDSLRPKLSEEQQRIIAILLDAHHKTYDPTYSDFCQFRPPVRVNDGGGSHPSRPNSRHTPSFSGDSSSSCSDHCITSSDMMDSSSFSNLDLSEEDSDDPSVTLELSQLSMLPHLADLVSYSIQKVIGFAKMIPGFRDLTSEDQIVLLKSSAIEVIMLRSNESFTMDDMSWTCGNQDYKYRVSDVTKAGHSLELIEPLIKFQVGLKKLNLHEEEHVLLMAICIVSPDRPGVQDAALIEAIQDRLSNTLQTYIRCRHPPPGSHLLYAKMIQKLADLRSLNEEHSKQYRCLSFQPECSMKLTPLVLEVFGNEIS

For `CCN(Cc1c(F)cccc1Cl)c1c([N+](=O)[O-])cc(C(F)(F)F)cc1[N+](=O)[O-]`, the values for the max response in [1], in [8] and in [9] were -79%, -0.89% (inactive) and -3.47% (inactive), respectively. The compound was classed as inactive in test [2] and in test [4]. The Potency result in test [3] and in test [10] was “inactive” each time. The activation in test [5] was 1.01% (inactive); in [6], -3.71% (inactive); in [7], 0.127% (inactive).

For `CCCCCCCCCCCCCCCC`, the Potency result in test [11], in test [3], in test [13] and in [10] was “inactive” throughout. Further, the max response in test [1] was 55.6%; in test [12] it was 0.581%; in [14], -21.5%; in [15], -1.47% (inactive); in [9], -4.36% (inactive); in test [16] it was -2.82% (inactive). The max response in test [17] is 1.98% (inactive). The compound was called inactive in [2] and in [18]. The activation is -5.95% (inactive) in test [5] and 0.0152% (inactive) in test [7].

As for `O=C(O)c1cc(O)c2ccccc2c1O`, the activation was -13.3% (inactive) in test [19] and -4.76% (inactive) in test [5]. The figures for the Potency in test [11], in test [7] and in test [10] were 44.7 µM (active), 14.1 µM (active) and 39.8 µM (active), respectively. Further, the Potency entry in [13] was “inactive”. Further, the max response in test [8] is -7.87% (inactive); in [17], 5.84% (inactive).

With `S=C([S-])NCCNC(=S)[S-].S=C([S-])NCCNC(=S)[S-].[Mn+2].[Zn+2]`, the outcome in [2] and in test [4] was inactive. The Potency entry in test [13] is “inactive”. Also, the activation in [7] is 0.587% (inactive). The max response in test [8] is -4.1% (inactive); in test [9] it was 17.6% (inactive); in test [16] it was 2.96% (inactive); in test [17], -11.1% (inactive).

For the compound `Cc1nn(C)c(Oc2ccccc2)c1/C=N/OCc1ccc(C(=O)OC(C)(C)C)cc1`, the activation was -3.9% (inactive) in [19] and 9.47% (inactive) in test [5]. The Potency entry in [11], in [13], in test [20] and in test [10] was “inactive” each time. Further, the max response in [12] is -10.3%; in [8] it was 2.08% (inactive). The outcome in test [18] was inactive.

On to `OCCOCCOCCOCCOCCO`, for which the max response was -16.8% in test [1]; 5.49% in [12]; -8.78% in [14]; 0.858% (inactive) in test [15]; -1.15% (inactive) in [8]; -9.49% (inactive) in test [9]. In addition, the max response in test [16] is -4.24% (inactive). In addition, the compound was called inactive in [2] and in [4]. In addition, the Potency result in [3], in test [13], in [20] and in test [10] was “inactive” in each case. Moreover, the activation in test [5] was 2.86% (inactive).

Consider `O=C=NC1CCC(CC2CCC(N=C=O)CC2)CC1` (configuration not stated), for which the results for the activation in test [19], in test [5] and in test [7] were -3.36% (inactive), -0.886% (inactive) and 0.629% (inactive), respectively. Moreover, the max response in test [1] is 20.7%; in [12], -11%; in [14], -7.15%; in test [15], -13.6% (inactive); in test [8] it was -2.73% (inactive); in [9], -1.04% (inactive). In addition, the max response in test [16] was -9.19% (inactive); in [17], -1.91% (inactive). Further, the Potency result in [3], in [13], in [20] and in test [10] was “inactive” in each case. Further, the compound was called inactive in test [4] and in [18].

Consider `CC[C@H](C)C1O[C@]2(C=C[C@@H]1C)C[C@@H]1C[C@@H](C/C=C(\C)[C@@H](O[C@H]3C[C@H](OC)[C@@H](O[C@H]4C[C@H](OC)[C@H](NC(C)=O)[C@H](C)O4)[C@H](C)O3)[C@@H](C)/C=C/C=C3\CO[C@@H]4[C@H](O)C(C)=C[C@@H](C(=O)O1)[C@]34O)O2` (some centres not stated), for which the activation was -14.6% (inactive) in test [19] and -11.2% (inactive) in [7]. For the same compound, the Potency entry in test [20] is “inactive”. The values for the Potency in test [16] and in [10] were 44.7 µM (active) and 14.1 µM (active), respectively. For the same compound, the outcome in test [18] was inactive.
